From PubChem BioAssay (NCATS)
Where “and” joins values, the source holds several entries; their conditions need not be identical. Equal entries are not always repeated. Records with an inconclusive call do not appear. Where a structure was tested more than once in an assay, its records may differ in their call. Calls of active or inactive are those of the source. Unless noted, the call rests on the fitted dose curve; in most records, active means well fitted curve in the direction sought with a large enough effect; inconclusive means small, poorly fitted or top-dose-only effect, or another doubt; inactive means no such curve, though single readings can be large; an effect the other way counts as inactive or inconclusive.

Legend:
[1] = qHTS assay for small molecule agonists of the antioxidant response element (ARE) signaling pathway (AID 651741; active means well fitted activation curve with a large enough effect in the signal ratio; the % refers to the signal ratio; further: potency means the concentration at half of the fitted maximal effect; on activation: % of control where 0% means no effect); conditions: HepG2 ARE-bla reporter, beta-lactamase FRET ratio, 16 h; series mostly up to 96 µM
Summary of the method: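 ARE-bla HepG2 cells (beta-lactamase reporter under ARE control) were plated at 2,000 cells/well, preincubated 5 h at 37 C/5% CO2, then treated with DMSO-dissolved compounds for 16 h at 37 C; LiveBLAzer B/G FRET substrate added, fluorescence read after 2 h at room temperature.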

[2] = qHTS assay for small molecule activators of the p53 signaling pathway (AID 651743; active means well fitted activation curve with a large enough effect in the signal ratio, not every such curve was filed as active; the % refers to the signal ratio; further: potency means the concentration at half of the fitted maximal effect; on activation: % of control where 0% means no effect); conditions: HCT-116 p53RE-bla, beta-lactamase FRET ratio, 16 h; activation: hits give high values
Summary of the method: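 p53RE-bla HCT-116 cells with a stably integrated beta-lactamase reporter under p53 response elements were plated, rested 5 hours at 37 C/5% CO2, then exposed to compounds in DMSO for 16 hours at 37 C. LiveBLAzer B/G FRET substrate was read after 2 hours at room temperature.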

[3] = qHTS assay for small molecule activators of the nuclear factor-kappa B (NF-kB) signaling pathway (AID 651749; active means well fitted activation curve with a large enough effect in the signal ratio; the % refers to the signal ratio; further: % of control where 0% means no effect); conditions: NF-kB-bla ME-180 cells, beta-lactamase FRET ratio, 16 h; hits give high values
Summary of the method: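 ME-180 cells stably carrying a beta-lactamase reporter under an NF-kB response element were exposed to compound or DMSO vehicle for 16 hr at 37C, 5% CO2. Pathway activation was read by FRET, since reporter expression disrupts FRET.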

[4] = qHTS assay for small molecule disruptors of the mitochondrial membrane potential - 1 hr assay (AID 651754; calls by dose curve; further: nearly all actives have a fitted effect of over 35% in size; further: potency means the concentration at half of the fitted maximal effect); conditions: series mostly up to 92.2 µM
Summary of the method: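 HepG2 cells, attached overnight at 37C, were exposed to compound or DMSO vehicle for 1 hr at 37C, 5% CO2, then stained with Mito-MPS dye for 30 min. Red aggregate versus green monomer fluorescence reports membrane potential.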

[5] = qHTS assay for small molecule disruptors of the mitochondrial membrane potential - 5 hr assay (AID 651755; calls by dose curve; further: nearly all actives have a fitted effect of over 40% in size; further: potency means the concentration at half of the fitted maximal effect); conditions: JC-1-type ratio dye; series mostly up to 92.2 µM
Summary of the method: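 HepG2 cells, attached overnight at 37C, were exposed to compound or DMSO for 5 hr at 37C, 5% CO2. Mito-MPS dye was then added for 30 min, and fluorescence read at 490/535 nm (monomers) and 540/590 nm (aggregates).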

[6] = target: Tumor necrosis factor (Homo sapiens) (UniProt P01375); experiment: qHTS assay to identify small molecules that stimulate Tumor Necrosis Factor-alpha (TNF-alpha) secretion (AID 651757; active means well fitted curve in the direction sought with a large enough effect in the signal ratio; the % refers to the signal ratio; further: 0% is about no effect); conditions: Human cells, HTRF 665/615 ratio; series mostly up to 92.2 µM
Summary of the method: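 THP-1 cells were exposed to compounds for 17 hrs at 37 C, after which secreted TNF-alpha was measured by homogeneous HTRF (TR-FRET) using cryptate- and XL665-labeled anti-TNF-alpha antibodies, read after 3 hr at room temperature.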

[7] = qHTS assay for environmental chemicals that activate the Aryl hydrocarbon Receptor (AhR) signaling pathway (AID 651777); conditions: 1A2-DRE human hepatoma cells, luciferase, 24 h; activation: hits give high values; further: nearly all actives have a fitted effect of over 15% in size; further: potency means the concentration at half of the fitted maximal effect; on activation: % of control where 0% means no effect
Summary of the method: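 Measured luciferase activity, read 30 min after One-Glo addition at room temperature, from human hepatoma cells bearing a dioxin response element–CYP1A2 promoter reporter and exposed to compound for 24 hr at 37 C.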

[8] = target: Peroxisome proliferator-activated receptor alpha (Homo sapiens) (UniProt Q07869); experiment: qHTS assay for small molecule agonists of the peroxisome proliferator-activated receptor alpha (PPARalpha) signaling pathway (AID 651778); conditions: PathHunter PPARalpha complementation, chemiluminescence, 6 h; hits give high values; further: % of control where 0% means no effect
Summary of the method: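 Cells plated at 2,000/well and held overnight at 37 C, 5% CO2, then compound added by pin tool for 6 hr; after PathHunter detection reagent and 60 min at room temperature, chemiluminescence from enzyme complementation was read.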

[9] = qHTS assay to identify small molecules that stimulate interleukin-8 (IL-8) secretion (AID 651758; active means well fitted activation curve with a large enough effect in the signal ratio; the % refers to the signal ratio; further: 0% is about no effect); conditions: HTRF ratio (665/615); series mostly up to 92.2 µM
Summary of the method: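 THP-1, 2000 cells/well; cpd 16 h, 37 C; add cryptate + XL665 anti-IL-8 Abs; RT 1-3 h; TR-FRET read.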

[10] = Cell Proliferation Assay against the TMD8 Cell Line (Caspase readout at 8 hrs) (AID 651713); conditions: TMD8 lymphoma cells, caspase activation luminescence; further: potency means the concentration at half of the fitted maximal effect
Summary of the method: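 TMD8 cells (500/well) in phenol red-free RPMI with 5% FBS were treated with compounds for 8 h at 37C, 5% CO2. Caspase-Glo 3/7 luminescence was read after 15 min at room temperature and normalised to DMSO (0%) and 9.2 uM bortezomib (100%).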

Sequence of Tumor necrosis factor (Homo sapiens) (P01375 whole entry, looked up): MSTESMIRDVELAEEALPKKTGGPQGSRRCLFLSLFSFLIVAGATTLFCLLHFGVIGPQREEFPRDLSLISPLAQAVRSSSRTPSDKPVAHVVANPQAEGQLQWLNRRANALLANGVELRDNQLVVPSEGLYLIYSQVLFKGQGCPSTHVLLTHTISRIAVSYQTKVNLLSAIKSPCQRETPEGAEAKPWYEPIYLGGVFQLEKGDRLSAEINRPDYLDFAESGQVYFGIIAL
Sequence of Peroxisome proliferator-activated receptor alpha (Homo sapiens) (Q07869 whole entry, looked up): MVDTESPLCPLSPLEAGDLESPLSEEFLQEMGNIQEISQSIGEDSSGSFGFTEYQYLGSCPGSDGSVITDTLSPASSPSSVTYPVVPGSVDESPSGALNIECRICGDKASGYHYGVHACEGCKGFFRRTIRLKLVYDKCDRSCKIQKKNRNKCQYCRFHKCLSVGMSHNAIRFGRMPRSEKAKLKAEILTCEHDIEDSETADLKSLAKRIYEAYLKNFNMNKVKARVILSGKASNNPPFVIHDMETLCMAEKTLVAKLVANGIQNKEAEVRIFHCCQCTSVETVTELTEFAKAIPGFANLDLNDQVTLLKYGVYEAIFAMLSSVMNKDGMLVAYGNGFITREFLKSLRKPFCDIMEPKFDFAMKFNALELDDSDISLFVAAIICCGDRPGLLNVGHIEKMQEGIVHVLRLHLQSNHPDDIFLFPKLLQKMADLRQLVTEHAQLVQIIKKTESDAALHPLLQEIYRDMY

CC(=O)OC/C=C(C)/C=C/C=C(C)/C=C/C1=C(C)CCCC1(C)C
active: Potency [1] 42.2 µM and 54.5 µM
inactive: activation [2] -8.23% and -2.69% | activation [3] -1.82% and 0.334% | Potency [4] | Potency [5] | outcome [6] | activation [7] -0.036% and -0.475% | max response [8] -6.94% and -1.56%

Nc1c2ccccc2nc2ccccc12
inactive: max response [8] -4.95%
active: Potency [1] 10.6 µM | Potency [2] 11.2 µM | Potency [4] 9.44 µM | Potency [5] 15 µM

CCCC(=O)c1cc(O)c(O)cc1O
inactive: activation [2] -5.77% | activation [3] 0.282% | Potency [5] | activation [7] -2.11% | max response [8] -3.73%

CC(C)C(C)(C)C(C)(C)C(C)(C)S
inactive: Potency [1] | activation [2] 1.86% and -1.44% | activation [3] -1.05% and -0.196% | outcome [6] | outcome [9] | activation [7] 1.1% and 1.7% | max response [8] -3.79% and -2.56%

CN1C(=O)c2ccccc2C1=O
inactive: Potency [1] | activation [2] 8.47% | activation [3] 0.745% | activation [7] 1.05% | max response [8] -1.08%

Cc1cc(C(C)(C)C)c(O)c(C(C)(C)C)c1
inactive: Potency [1] | activation [2] -3.94% and -1.07% | activation [3] -0.477% | outcome [6] | activation [7] 0.771% and -0.0452% | max response [8] 0.589%

Cc1ncc(CO)c(CO)c1O
inactive: Potency [1] | activation [7] -1.88% | max response [8] -1.89%

O=C(Oc1ccccc1)c1cccc(C(=O)Oc2ccccc2)c1
inactive: max response [8] 4.8%

C1=CC2C3C=CC(C3)C2C1 (centres undefined)
inactive: Potency [1] | activation [2] -1.4% | activation [3] -1.05% | outcome [6] | activation [7] 0.971% | max response [8] -3.12%

O=C(Oc1ccccc1)c1ccccc1O
inactive: Potency [1] | outcome [6] | activation [7] -0.0038% and 1.61% | max response [8] 7.82% and -2.96%

Cc1ccc(O)cc1
inactive: activation [2] -3.91% | activation [3] -0.225% | Potency [4] | Potency [5] | outcome [6] | max response [8] -0.0678%

CCCCCCCCCCCCCCCC[n+]1ccccc1
inactive: activation [2] 2.82% | Potency [4] | Potency [5] | outcome [6] | activation [7] 5.1% | max response [8] 1.85%

Nc1ccc(O)cc1
active: Potency [1] 26.6 µM
inactive: max response [8] -0.783%

c1ccc2occc2c1
inactive: activation [2] -0.261% and -6.48% and -3.89% | activation [3] -0.808% and 0.0616% and -0.684% | Potency [4] | Potency [5] | outcome [6] | activation [7] 2.4% | max response [8] 0.199% and 3.33% and -1.19%
active: Potency [7] 1.26 mM and 25.1 µM

CC(C)(C)c1ccc(O)c(O)c1
inactive: activation [2] 2.58% and -2.7% | activation [3] -0.887% and -1.66% | outcome [6] | activation [7] 7.39% and 2.07% | max response [8] 11.7% and 0.802%
active: Potency [1] 37.6 µM and 48.6 µM | Potency [4] 37.6 µM

CCCCC(CC)COC(=O)c1ccccc1C(=O)O (centres undefined)
inactive: activation [2] -2.67% and -0.261% | Potency [4] | Potency [5] | outcome [6] | outcome [9]

CCN(CC)CCOc1ccc(/C(=C(\Cl)c2ccccc2)c2ccccc2)cc1
inactive: activation [7] -0.728% | max response [8] 11.1%

OCCOCCN1CCN(C(c2ccccc2)c2ccc(Cl)cc2)CC1 (centres undefined)
inactive: Potency [1] | activation [2] -1.54% | max response [8] -2.06%

Brc1ccccc1-c1ccccc1
inactive: Potency [1] | activation [2] 0.157% | activation [3] -0.27% | Potency [4] | Potency [5] | outcome [6] | outcome [9] | max response [8] -0.0593%

OCc1c[nH]c2ccccc12
inactive: activation [2] -1.58% | activation [3] -1.28% | Potency [4] | Potency [5] | outcome [6] | activation [7] 2.25% | max response [8] -6.59%
active: Potency [1] 66.8 µM

COc1cc(C=O)ccc1O
inactive: activation [2] -5.16% and -4.75% | activation [3] -1.8% and -1.55% | activation [7] 2.04% and 0.0367% | max response [8] -1.16% and -2.1%

Nc1cccc2c(N)cccc12
inactive: activation [2] -3.42% and 1.45% | activation [3] -0.416% and 0.0033% | max response [8] -0.422% and -2.29%

C[C@@H](O[C@H]1OCCN(Cc2n[nH]c(=O)[nH]2)[C@H]1c1ccc(F)cc1)c1cc(C(F)(F)F)cc(C(F)(F)F)c1
active: Potency [10] 33.2 µM

Oc1ccccc1
inactive: activation [2] -2.44% and -1.24% and 0.0138% | outcome [6] | activation [7] -1.73% and 0.212% and 0.333% | max response [8] -1.31% and -1.33% and -1.91%

CCCCCCCCCCCC[N+](C)(C)Cc1ccccc1
inactive: activation [3] 3.11% | activation [7] -1.52% | max response [8] 8.99%

O=C(c1ccccc1)c1ccccc1
inactive: activation [2] -6.89% and 0.517% | Potency [4] | Potency [5] | outcome [6] | activation [7] -0.735% and 18.8% | max response [8] -0.839% and -0.419%

COC(=O)c1c(Cl)c(Cl)c(C(=O)OC)c(Cl)c1Cl
active: Potency [1] 54.5 µM
inactive: activation [2] 1.22% | activation [3] 0.623% | activation [7] 0.102% | max response [8] -0.617%

CC(C)(c1ccc(O)cc1)c1ccc(O)cc1
inactive: activation [2] -1.88% and -5.31% and -3.08% | activation [3] -0.409% and -2.36% and -2.41% | outcome [6] | activation [7] 3.05% and 4.15% and 3.72% | max response [8] -6.65% and -3.38% and -3.11%

O=C(Nc1ccc(Cl)cc1)Nc1ccc(Cl)c(Cl)c1
inactive: activation [3] 6.88% | max response [8] -0.555%

O=C(NO)c1ccccc1
inactive: activation [2] 3.57% | activation [3] 0.132% | outcome [6] | outcome [9] | activation [7] -0.612% | max response [8] -0.429%
